Experimental data: PMC4336329 (PLoS ONE, 2015)
The whole screen tested about 310,000 compounds, of which about 14,000 (4.5%) showed an effect of 50% or more. The effect is printed as a negative number. For the sample, strong results were picked, then their nearest neighbours and some compounds at random.

biological target: human ether-à-go-go-related gene (hERG) potassium channel (human, UniProt Q12809); experiment: primary screen, population patch clamp on CHO cells stably expressing hERG; higher = less effect of the substance
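Note: peak tail current of the secondary pulse compared with the same well before compound.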

Sequence of human ether-à-go-go-related gene (hERG) potassium channel (Q12809 whole entry, looked up): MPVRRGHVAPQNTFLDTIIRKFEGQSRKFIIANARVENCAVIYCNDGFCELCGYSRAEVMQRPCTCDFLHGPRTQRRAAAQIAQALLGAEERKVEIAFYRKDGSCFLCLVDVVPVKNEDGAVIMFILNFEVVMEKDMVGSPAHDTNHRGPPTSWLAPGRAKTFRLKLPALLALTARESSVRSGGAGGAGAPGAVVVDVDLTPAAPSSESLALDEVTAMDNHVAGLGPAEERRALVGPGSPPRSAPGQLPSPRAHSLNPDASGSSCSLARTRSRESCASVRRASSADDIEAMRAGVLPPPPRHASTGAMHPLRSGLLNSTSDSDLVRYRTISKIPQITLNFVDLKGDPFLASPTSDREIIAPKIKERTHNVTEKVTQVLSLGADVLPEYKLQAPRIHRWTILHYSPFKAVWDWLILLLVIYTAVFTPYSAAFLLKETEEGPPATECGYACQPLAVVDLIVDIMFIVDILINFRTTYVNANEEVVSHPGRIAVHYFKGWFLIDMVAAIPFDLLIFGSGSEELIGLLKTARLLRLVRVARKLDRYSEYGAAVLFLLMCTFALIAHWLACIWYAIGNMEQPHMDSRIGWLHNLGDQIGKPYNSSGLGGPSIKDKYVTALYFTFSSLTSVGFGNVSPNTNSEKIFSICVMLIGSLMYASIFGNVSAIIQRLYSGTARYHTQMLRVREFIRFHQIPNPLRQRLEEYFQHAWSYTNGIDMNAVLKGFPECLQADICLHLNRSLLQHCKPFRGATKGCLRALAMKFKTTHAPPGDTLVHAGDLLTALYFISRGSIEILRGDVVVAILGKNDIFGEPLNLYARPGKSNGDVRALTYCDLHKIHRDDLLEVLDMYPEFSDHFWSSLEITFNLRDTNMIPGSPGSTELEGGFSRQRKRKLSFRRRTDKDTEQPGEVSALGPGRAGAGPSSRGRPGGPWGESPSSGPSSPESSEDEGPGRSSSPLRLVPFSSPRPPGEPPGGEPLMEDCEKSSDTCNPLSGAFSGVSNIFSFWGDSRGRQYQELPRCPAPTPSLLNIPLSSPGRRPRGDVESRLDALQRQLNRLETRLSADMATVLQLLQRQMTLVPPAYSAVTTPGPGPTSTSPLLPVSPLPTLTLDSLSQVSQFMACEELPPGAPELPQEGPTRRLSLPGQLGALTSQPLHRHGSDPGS

Row | SMILES | hERG current change (%, negative = inhibition) at 10uM
1 | COc1ccc(-c2[nH]nc3c2C(c2ccccc2OC(=O)N2CCOCC2)C(C#N)=C(N)O3)cc1 (stereo not shown) | 4.69%
2 | C#CCOCCOCCOCCNc1nc(N2CCN(C(=O)CCCCCCCCCCNC(=O)Cn3cc(C[C@@H](C)O)nn3)CC2)nc(N2CCN(C(=O)CCCCCCCCCCNC(=O)[C@@H](CCSC)n3cc(CCO)nn3)CC2)n1 | 10.1%
3 | Cc1cccc(-n2nc([N+](=O)[O-])c(=NC3CCN(Cc4ccccc4)CC3)n2O)c1 | -66.8%
4 | CCCCC[C@H]1CN(C2CCCCC2)C(=O)[C@@H]1CC(=O)NCc1ccc(OC)cc1 | -67.4%
5 | CCCCc1cc(=O)oc2c(CN(C)C)c(O)c(Cl)cc12 | -1.34%
6 | CCOCCCNC(=O)CCC(=O)NNc1nc2ccccc2c2nc(-c3ccccc3)nn12 | -47.5%
7 | COc1ccc(N2CCN(C(=O)CCNS(=O)(=O)c3ccc(Br)s3)CC2)cc1 | -50.6%
8 | CCOC(=O)c1c(S(=O)(=O)N2CCCC(C(=O)Nc3ccc(C)cn3)C2)c(C)n(C)c1C (stereo not shown) | 19.7%
9 | Cc1ccc2[nH]c(=O)c(CN(Cc3ccco3)C(=O)N3CCOCC3)cc2c1 | -0.449%
10 | COC(=O)c1ccccc1S(=O)(=O)N1CCC(C(=O)OC(C)C(=O)Nc2ccc(NC(C)=O)cc2)CC1 (stereo not shown) | -14.6%
11 | CCc1ccc(-c2nc3ccc(Br)cc3c(C(=O)O)c2C)s1 | 19.1%
12 | C=CCNC(=O)c1cc(-c2ccncc2)nc2c(C)cc(C)cc12 | -43.5%
13 | Br.CCCCn1c(=N)n(CC(=O)c2ccc(OC)cc2)c2ccccc21 | -73.6%
14 | COc1ccccc1CN(C)C(=O)c1cccc(S(=O)(=O)N2CCc3ccccc3C2)c1 | -4.08%
15 | O=C(Nc1ccc(F)cc1F)C1CCCN(c2ncnc3c2nc2n3CCCCC2)C1 (stereo not shown) | -62%
16 | CCOC(=O)c1oc2ccccc2c1NC(=O)c1cc(OC)cc(OC)c1 | 7.29%
17 | C/C(=N\NC(=O)C(NC(=O)c1ccccc1)C(C)C)c1ccccc1 (stereo not shown) | 21.2%
18 | Cc1ccc(CN2CCN(/N=C/c3ccccc3)CC2)cc1 | -12.7%
19 | COc1cccc(NC(=O)c2ccc(OC(F)(F)F)cc2)c1 | 1.07%
20 | O=C(N/N=C\c1ccc([N+](=O)[O-])o1)C1COc2ccccc2O1 (stereo not shown) | -67.4%
21 | COc1ccc(/C=N\NC(=O)c2nn(C)cc2Cl)cc1CN1CCOCC1 | -10.6%
22 | COc1ccccc1C(=O)Nc1ccc2c(c1)nc(CN1CCCCC1)n2C | -21.8%
23 | CCOCCCn1c(SCC(=O)Nc2ccc(OC)cc2)nc2ccccc2c1=O | -11%
24 | O=c1cc(CSc2ccccc2)nc(-c2ccccc2)[nH]1 | 6.19%
25 | CCc1c(C)nc(N)nc1N1N=C1SC(C(C)=O)C(C)=O | 27.8%
26 | COc1cccc(C(=O)Nc2cccc(-c3nnc(-c4ccccc4)o3)c2)c1 | -4.18%
27 | O=C(OCc1ccc([N+](=O)[O-])cc1)C1CC(=O)N(Cc2ccccc2Cl)C1 (stereo not shown) | -66.4%
28 | CCCCn1c(N)c(N(CCOC)C(=O)c2ccco2)c(=O)[nH]c1=O | 0.12%
